The values below come from PubChem BioAssay (NCI).

Several values for one entry are separate records, joined by “and”; a condition that tells them apart may be missing. Equal entries are not always repeated. This is part of a sample that, as a whole, favours compounds with a hit. Of some 83,000 tested, about 20% had one in any assay.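 The test compound was applied at a single concentration to cells in 96-well plates for 48 hours, and percent growth was recorded.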 A number with no mark means an inactive call. Activity calls are given as the source filed them. How the source made its calls: active means growth percent below 10; inactive means the rest.

Test systems include NCI-H226 lung; NCI-H322M lung; HOP-62 NSCLC; NCI-H460 lung; HOP-92 NSCLC; A549/ATCC NSCLC; 786-0 renal; COLO 205 colon.
Holding throughout (experiment): NCI-60 one-dose screen, 48 h (100 = growth as untreated, 0 = no growth, -100 = all killed)
A further assay deals with NCI-H23 lung. The following applies: 10 µM unless noted.
The test system of a further assay is NCI-H522 lung. The following applies: 10 µM unless noted.

As for `Cc1ccc(C(=Nc2ccccc2)N=P(c2ccccc2)(c2ccccc2)c2ccccc2)cc1`, the growth in the assay on NCI-H23 lung is -24.5% (active); in the assay with NCI-H226 lung (10 µM unless noted), -46.2% (active); with NCI-H322M lung (10 µM unless noted), -29.4% (active); in the assay on HOP-62 NSCLC (10 µM unless noted), -90.2% (active); in the assay with NCI-H460 lung (10 µM unless noted) it was -75.2% (active); in the assay on HOP-92 NSCLC (10 µM unless noted), -43.1% (active). In addition, the growth in the assay on NCI-H522 lung is -55.8% (active); in the assay on A549/ATCC NSCLC (10 µM unless noted), 6.89% (active); with 786-0 renal (10 µM unless noted), -55% (active); with COLO 205 colon (10 µM unless noted), -87.8% (active).
On to `NC(=O)/C=C/C(=O)c1c(Cl)cccc1Cl`, for which the growth is -79.1% (active) with NCI-H23 lung; 37.9% in the assay on NCI-H226 lung (10 µM unless noted); 19.1% with NCI-H322M lung (10 µM unless noted); -4.87% (active) with HOP-62 NSCLC (10 µM unless noted); -34.1% (active) with NCI-H460 lung (10 µM unless noted); -99.3% (active) with HOP-92 NSCLC (10 µM unless noted). The growth was -59.5% (active) in the assay on NCI-H522 lung, -43.1% (active) with A549/ATCC NSCLC (10 µM unless noted), -98.8% (active) with 786-0 renal (10 µM unless noted) and -89.6% (active) in the assay on COLO 205 colon (10 µM unless noted).
Regarding `CCC(c1cccc(O)c1)C(CC)c1cccc(O)c1` (stereo not drawn), the growth was 78.7% in the assay with NCI-H23 lung; 82.7% in the assay on NCI-H226 lung (10 µM unless noted); 59.5% in the assay on NCI-H322M lung (10 µM unless noted); 83.8% in the assay with HOP-62 NSCLC (10 µM unless noted); 59.4% in the assay on NCI-H460 lung (10 µM unless noted); 57% in the assay with HOP-92 NSCLC (10 µM unless noted). In addition, the growth in the assay with NCI-H522 lung was 56.3%; in the assay with A549/ATCC NSCLC (10 µM unless noted), 67.8%; in the assay on 786-0 renal (10 µM unless noted), 74.8%; with COLO 205 colon (10 µM unless noted), 61.9%.
As to `CCOC(=O)c1c(C)[nH]c(CO)c1C`, the growth with NCI-H23 lung is 99.1%; in the assay on NCI-H226 lung (10 µM unless noted), 114%; in the assay on NCI-H322M lung (10 µM unless noted), 94.9%; in the assay on HOP-62 NSCLC (10 µM unless noted), 93.9%; with NCI-H460 lung (10 µM unless noted), 110%; with HOP-92 NSCLC (10 µM unless noted) it was 101%. In addition, the growth in the assay on NCI-H522 lung was 84.3%; in the assay on A549/ATCC NSCLC (10 µM unless noted) it was 90.7%; in the assay on 786-0 renal (10 µM unless noted), 106%; with COLO 205 colon (10 µM unless noted), 104%.
For `O=C(Nc1cccc(Br)c1)Oc1cccc2cccnc12`, the growth with NCI-H226 lung (10 µM) was 106%; in the assay on NCI-H226 lung (100 µM) it was 63.1%; in the assay with NCI-H322M lung (10 µM), 117%; with NCI-H322M lung (100 µM), 84.9%; with HOP-62 NSCLC (10 µM), 102%; in the assay on HOP-62 NSCLC (100 µM), 50.1%. In addition, the growth was 104% with NCI-H460 lung (10 µM); 8.11% (active) with NCI-H460 lung (100 µM); 83% in the assay with HOP-92 NSCLC (10 µM); 49.2% with HOP-92 NSCLC (100 µM); -56.9% [100 µM] (active) with NCI-H522 lung; 99.1% in the assay on A549/ATCC NSCLC (10 µM). Besides, the growth in the assay with A549/ATCC NSCLC (100 µM) was 20.7%; in the assay with 786-0 renal (10 µM) it was 94.9%; in the assay on 786-0 renal (100 µM) it was 88.6%; in the assay on COLO 205 colon (10 µM), 117%; in the assay with COLO 205 colon (100 µM), 51.8%.
As to `N#CC1C(=O)SC2c3ccccc3C(=O)c3ccccc3C12` (stereo not drawn), the growth was 104% in the assay on NCI-H23 lung; 94.8% in the assay on NCI-H226 lung (10 µM unless noted); 98.8% with NCI-H322M lung (10 µM unless noted); 96.1% in the assay with HOP-62 NSCLC (10 µM unless noted); 96.9% in the assay with NCI-H460 lung (10 µM unless noted); 71.8% in the assay with HOP-92 NSCLC (10 µM unless noted). In addition, the growth with NCI-H522 lung was 94.9%; in the assay with A549/ATCC NSCLC (10 µM unless noted) it was 84.9%; with 786-0 renal (10 µM unless noted) it was 96.8%; with COLO 205 colon (10 µM unless noted) it was 107%.
Take `O=C(Nc1c(Cl)cccc1Cl)Oc1cccc2cccnc12`: the growth is 66.1% in the assay on NCI-H226 lung (10 µM); 13.9% in the assay with NCI-H226 lung (100 µM); 23.7% in the assay on NCI-H322M lung (10 µM); 25% in the assay on NCI-H322M lung (100 µM); 47.5% in the assay on HOP-62 NSCLC (10 µM); 28.8% with HOP-62 NSCLC (100 µM). The growth in the assay with NCI-H460 lung (10 µM) is 27.1%; in the assay on NCI-H460 lung (100 µM), 9% (active); in the assay on HOP-92 NSCLC (10 µM) it was 53.2%; in the assay on HOP-92 NSCLC (100 µM), 23.2%; with NCI-H522 lung, -4.33% [100 µM] (active); with A549/ATCC NSCLC (10 µM), 38%. In addition, the growth is 18.2% in the assay with A549/ATCC NSCLC (100 µM); 72% in the assay on 786-0 renal (10 µM); 31.3% in the assay with 786-0 renal (100 µM); 52.4% with COLO 205 colon (10 µM); 92.8% in the assay on COLO 205 colon (100 µM).
In the case of `COC(=O)Nc1nc2ccc(C(=O)c3ccccc3)cc2[nH]1`, the growth in the assay with NCI-H226 lung (10 µM unless noted) is 50.9% and 80.4% and 109%; in the assay with NCI-H322M lung (10 µM unless noted), 56.9% and 66.1% and 44.1%; in the assay with HOP-62 NSCLC (10 µM unless noted), 30.4% and 21.9% and 49.2%; in the assay with NCI-H460 lung (10 µM unless noted) it was 6.48% (active) and 1.24% (active) and -0.135% (active); with HOP-92 NSCLC (10 µM unless noted) it was 65.7% and 41.8% and 35.3%; with NCI-H522 lung, -11.7% (active) and -16.9% (active) and -32.5% (active). Further, the growth in the assay with A549/ATCC NSCLC (10 µM unless noted) is 20.8% and 22.2% and 17.2%; with 786-0 renal (10 µM unless noted), 19.8% and 23.6% and 31.9%; in the assay with COLO 205 colon (10 µM unless noted), 0.824% (active) and -17.1% (active) and -22.8% (active).
For the molecule `NC(=S)N/N=C\c1nccc2c(C(F)(F)C(F)(F)C(F)(F)F)cccc12`, the growth is 9.5% (active) in the assay on NCI-H23 lung; -27.3% (active) in the assay with NCI-H226 lung (10 µM unless noted); -1.69% (active) in the assay with NCI-H322M lung (10 µM unless noted); -7.59% (active) in the assay with HOP-62 NSCLC (10 µM unless noted); -25.9% (active) with NCI-H460 lung (10 µM unless noted); -2.33% (active) in the assay with HOP-92 NSCLC (10 µM unless noted). The growth was -20.7% (active) with NCI-H522 lung, -20.8% (active) in the assay on A549/ATCC NSCLC (10 µM unless noted), -48.3% (active) in the assay with 786-0 renal (10 µM unless noted) and 16.5% with COLO 205 colon (10 µM unless noted).
For `C=CCOc1ccc(N=NC(C#N)C#N)cc1`, the growth is 75.7% in the assay on NCI-H23 lung; 84.5% in the assay with NCI-H226 lung (10 µM unless noted); 93% in the assay on NCI-H322M lung (10 µM unless noted); 52.3% in the assay on HOP-62 NSCLC (10 µM unless noted); 104% in the assay on NCI-H460 lung (10 µM unless noted); -13.1% (active) in the assay on HOP-92 NSCLC (10 µM unless noted). The growth was -12.9% (active) in the assay with NCI-H522 lung, 86.3% in the assay on A549/ATCC NSCLC (10 µM unless noted), 78.8% with 786-0 renal (10 µM unless noted) and 22.1% in the assay on COLO 205 colon (10 µM unless noted).
